Assay results taken from PubChem BioAssay AID1851 (National Center for Advancing Translational Sciences (NCATS), 2009).
Among all 16,000 compounds or so, about 5,800 (36%) were called active. Another 23% or so got no clear call; they are omitted. Calls follow the shape of the dose curve; as a rule, active = well fitted curve in the direction sought with a large enough effect; inconclusive = small, poorly fitted or top-dose-only effect, or effect the other way; inactive = no such curve, though single readings can be large or run the other way. The list shows a part of the results.

biological target: Cytochrome P450 2C19 (Homo sapiens) (UniProt P33261); test: Cytochrome panel assay with activity outcomes; conditions: recombinant CYP, pro-luciferin dealkylation, luminescence, p450-cyp2c19; series mostly up to 57.1 µM; activity, negative = inhibition: at the top concentration
% is scaled to controls: 0 for no effect and ±100 for the full control effect.

Sequence of Cytochrome P450 2C19 (Homo sapiens) (P33261 whole entry, looked up): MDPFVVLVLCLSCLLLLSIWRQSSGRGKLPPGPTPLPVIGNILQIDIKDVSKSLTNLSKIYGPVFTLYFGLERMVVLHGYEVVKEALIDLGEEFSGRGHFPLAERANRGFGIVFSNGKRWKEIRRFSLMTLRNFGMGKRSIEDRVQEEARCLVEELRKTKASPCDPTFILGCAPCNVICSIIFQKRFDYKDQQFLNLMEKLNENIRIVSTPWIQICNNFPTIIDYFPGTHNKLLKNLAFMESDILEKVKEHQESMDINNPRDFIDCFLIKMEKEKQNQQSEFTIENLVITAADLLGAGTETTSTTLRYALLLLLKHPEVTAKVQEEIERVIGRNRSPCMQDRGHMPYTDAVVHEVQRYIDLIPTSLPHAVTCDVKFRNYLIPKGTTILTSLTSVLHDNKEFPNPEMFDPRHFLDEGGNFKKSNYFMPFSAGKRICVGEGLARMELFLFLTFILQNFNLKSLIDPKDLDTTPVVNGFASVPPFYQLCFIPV

SMILES | activity, negative = inhibition | AC50
CC(=O)N=c1sccn1CC(=O)c1ccc([N+](=O)[O-])cc1 |  | 10 µM (active)
N=C1C(c2nc(-c3ccc(F)cc3)cs2)=C(O)CN1CCCN1CCOCC1 |  | 25.1 µM (active)
CC(C)NC(=O)N1CC[C@@]2(CCCN(C(=O)c3cc(C(F)(F)F)cc(C(F)(F)F)c3)C2)C1 | 30.6% (inactive) | 
c1coc(CN2CCN(C(c3cccs3)c3nnnn3C3CCCC3)CC2)c1 (configuration not stated) |  | 10 µM (active)
CC1CCCC(NC(=O)C2CCN(S(=O)(=O)N3CCOCC3)CC2)C1C (configuration not stated) | -28.5% (inactive) | 
CCc1c(O)c2c(c(O)c1C(C)=O)C(=O)c1c(cc(O)c(C(=O)O)c1C(=O)O)C2=O | -9.38% [at 11.4 µM] (inactive) | 
CO[C@@H](C(C)C)[C@@H](C)[C@@H]1OC(=O)C[C@@H]1O | 2.42% [at 11.4 µM] (inactive) | 
Cc1[nH]n(-c2ccccc2)c(=O)c1CCOC(=O)c1cccc(C(F)(F)F)c1 |  | 3.55 µM (active)
CC(C)(C)OC(=O)NCCc1nnc(SCC(=O)Nc2cccc(Cl)c2)o1 |  | 3.98 µM (active)
CNc1ncnc2ccc(-c3ccccc3C#N)cc12 | -33.6% (inactive) | 
COc1ccc(N2CC(C(=O)Nc3cc(C)on3)CC2=O)cc1 (configuration not stated) | 16.6% (inactive) | 
O=C1CN(C(=O)c2ccc(Br)o2)C(c2ccc(F)cc2)c2cc(Cl)ccc2N1 (configuration not stated) |  | 7.94 µM (active)
Cc1noc(C)c1C(=O)N1CCC[C@@]2(CCN(C(=O)NC(C)C)C2)C1 | -26.5% (inactive) | 
COc1ccc(COC(=O)N/N=C2/C[C@@H](O)[C@@H](O)[C@@H]3[C@@H]4C(=O)N(c5cccc(Oc6ccccc6)c5)C(=O)[C@H]4CC[C@H]23)cc1 | -11% [at 11.4 µM] (inactive) | 
CCOC(=O)C1=C[C@@]2(CC)CCCN3CCc4c(n1c1ccccc41)[C@H]32 |  | inactive
C[C@]1(O)CC[C@H]2[C@H]3CC=C4N5CCN=C5CC[C@@]4(C)[C@H]3CC[C@@]21C | 14.3% [at 11.4 µM] (inactive) | 
C[C@@H](C(=O)Nc1ccc2ccccc2c1)[C@@H]1C[C@@]1(C)[C@@H](N)c1ccccc1 | -33.6% (inactive) | 
Nc1nc(-c2ccccc2)c(-c2ccccc2)c(-c2nc(N)nc(-c3ccccc3)c2-c2ccccc2)n1 | 13% [at 11.4 µM] (inactive) | 
N=C(N)SCc1cccc(-c2nc3ccccc3c(=O)o2)c1 | 16.9% [at 11.4 µM] (inactive) | 
COc1ccc(NC(=O)CC2C(=O)N(c3cccc(OC)c3)C(=O)N2C2CCCCC2)cc1 (configuration not stated) |  | 8.91 µM (active)
O=C(Nc1ccc2c(c1)OCCO2)c1cc2sccc2n1Cc1ccccc1 |  | 3.16 µM (active)
O=C(NCCc1ccccc1)N1c2ccccc2Sc2ccccc21 |  | 2.82 µM (active)
O=c1cc(-c2ccc(O)cc2)oc2cc(O)cc(O)c12 |  | 7.94 µM (active)

SMILES | activity, negative = inhibition | AC50
CS(=O)(=O)Nc1ccc(S(=O)(=O)N2CCOCC2)cc1 | 12.7% (inactive) | 
COc1ccc(NC(=O)CN2c3cccc4cccc(c34)S2(=O)=O)cc1 |  | 10 µM (active)
O=C(NCCN1CCOCC1)c1nn2c(c1Cl)NC(c1ccccc1)CC2C(F)(F)F (configuration not stated) | -27.1% (inactive) | 
Cc1ccccc1OCC(O)Cn1c(NCc2ccccc2)nc2c1c(=O)[nH]c(=O)n2C (configuration not stated) | -14.8% (inactive) | 
CCN(CC)CCNC(=O)c1cc(Br)c(N)cc1OC | -17.9% [at 25.6 µM] (inactive) | 
CCC(=O)N1CCc2cc(S(=O)(=O)NC(C(=O)NCc3ccc(F)cc3)C(C)C)ccc21 (configuration not stated) | -14.1% (inactive) | 
O=C(c1n[nH]c(=O)c2ccccc12)N1CCN(C2c3ccccc3-c3ccccc32)CC1 |  | 3.16 µM (active)
Cc1ccccc1NC(=S)NC(=O)c1cc(-c2ccccc2)nc2ccccc12 |  | 2.82 µM (active)
O=c1c(-c2ccc(Cl)cc2)nc2cncnc2n1Cc1ccccc1Cl |  | 3.98 µM (active)
CC(C)[C@]1(Cl)CC[C@@H]2[C@]3(C)CCC[C@@](C)(C(=O)O)[C@H]3C[C@H](Cl)[C@@]2(Cl)[C@H]1Cl | -28.4% [at 11.4 µM] (inactive) | 
COc1ccc(-n2cnnc2)cc1 | -18.6% (inactive) | 
COc1ccc(OC)c(S(=O)(=O)N2CCC(C(=O)Nc3ccc(C)c(C)c3)CC2)c1 |  | 14.1 µM (active)
O=C1CC2(CCCC2)CC(=O)N1CCCCNC[C@H]1COc2ccccc2O1 | -32.6% (inactive) | 
COc1cc(C(=O)N2CCN(C(=O)c3ccccc3)CC2)cc(OC)c1OC | -7.85% (inactive) | 
CC1CC(C)CN(C/C=C/c2ccccc2[N+](=O)[O-])C1 (configuration not stated) |  | 7.08 µM (active)
Cn1c(C[C@@H](O)c2nc3ccccc3n2C)nc2ccccc21 | -23.7% [at 11.4 µM] (inactive) | 
CS(=O)(=O)N1CCC2(CC1)CN(c1cccc(-c3ccccc3)c1)C2 | -17.6% (inactive) | 
COc1ccc2[nH]cc(CCNc3ncnc4ccc(-c5cccc(C#N)c5)cc34)c2c1 |  | 7.94 µM (active)
O=C(COc1ccc(Cl)cc1)N1CCN(Cc2ccc3c(c2)OCO3)CC1 |  | 5.01 µM (active)
CO[C@@H]1COC(=O)[C@H]2CCCN2C(=O)[C@@H](C)COC(=O)[C@H](COCc2ccccc2)NC(=O)C/C=C\[C@H]1C | 12.9% [at 11.4 µM] (inactive) | 
Cc1ccc(OCC(=O)NNC(=O)CCc2ccccc2)cc1 | -31.3% (inactive) | 
O=c1c(-c2cccc(F)c2)nc2cncnc2n1C1CC1 | -28.1% (inactive) | 
CCC(=O)NC(=S)Nc1ccc(S(=O)(=O)NC(C)=O)cc1 | -19.2% (inactive) | 

SMILES | activity, negative = inhibition | AC50
C=CCNc1cnn(-c2ccc(C)cc2)c(=O)c1Cl |  | 11.2 µM (active)
COc1ccc(NC(=O)c2ccc3c(=O)n(Cc4ccco4)c(=S)[nH]c3c2)c(OC)c1 |  | 4.47 µM (active)
CCCCc1ccc(-c2csc(/C(C#N)=C/c3ccc(C)o3)n2)cc1 |  | 5.62 µM (active)
CC1CC/C(=C\c2ccc3c(c2)OCO3)C(=O)/C1=C/c1ccc2c(c1)OCO2 (configuration not stated) |  | 2.82 µM (active)
c1ccc(CSc2nnc3c4ccccc4c4ccccc4c3n2)cc1 | -34.7% [at 11.4 µM] (inactive) | 
COc1ccc(-n2c(-c3ccccc3)nc(=S)c3c2CCCC3)cc1 | -14.5% (inactive) | 
COc1ccc(C(C(=O)NC2CCCCC2)N(C(=O)Cc2c[nH]c3ccccc23)c2ccc(NC(C)=O)cc2)cc1OC (configuration not stated) |  | 10 µM (active)
COc1ccc(S(=O)(=O)Nc2ccc(F)cc2)c(C)c1C |  | 0.0891 µM (active)
O=C(c1cnccn1)N1CCC2(CC1)CN(c1ccccc1)C2 | -14.9% (inactive) | 
N#CCCn1c(=O)c(-c2ccc(Cl)cc2)nc2cnc(N3CCOCC3)nc21 | -3.89% (inactive) | 
O=C(CSc1c[nH]c2ccccc12)N1CCOCC1 |  | 1.58 µM (active)
COc1ncc2nc(-c3cccs3)c(=O)n(CCC#N)c2n1 | -1.19% (inactive) | 
COc1cccc(-c2[nH]nc3c2C(c2ccc(C)o2)C(C#N)=C(N)O3)c1 (configuration not stated) |  | 1.78 µM (active)
COc1ccc(/C(C)=N/NC(=O)c2ccc(CSc3cccc4cccnc34)cc2)cc1OC |  | 2.51 µM (active)
O[C@H](C[C@@H]1CCCCN1)c1ccc2c(c1)oc1ccccc12 | -14.6% [at 11.4 µM] (inactive) | 
COc1ccc(-c2nc3cnc(Nc4ccccc4)nc3n(CCC#N)c2=O)cc1 | -8.02% (inactive) | 
O=C(c1cccc(F)c1)N1CCC2(CCN(Cc3ccccc3)CC2)CC1 | -9.16% (inactive) | 
Brc1ccc(-c2csc(N3CCC(c4ccccc4)C3)n2)cc1 (configuration not stated) |  | 10 µM (active)
Cn1nnnc1SCC(=O)Nc1ccccc1[N+](=O)[O-] | -18% (inactive) | 
O=C(O)Cc1nn(Cc2ccc(Br)cc2F)c(=O)c2ccccc12 | -24.3% (inactive) | 
OC[C@@H]1O[C@@H](N2CCN([C@@H]3O[C@@H](CO)[C@@H](O)[C@H](O)[C@H]3O)CC2)[C@@H](O)[C@H](O)[C@H]1O | 29.2% [at 11.4 µM] (inactive) | 
O=C(CN1CCN(S(=O)(=O)c2ccc(Cl)cc2)CC1)Nc1ccc2c(c1)OCO2 |  | 2.82 µM (active)
COc1cccc(=O)c2c(C)n(-c3cc(C)cc(C)c3)c(C)c12 |  | 1 µM (active)

SMILES | activity, negative = inhibition | AC50
NC(N)=NC(N)=Nc1ccc(S(N)(=O)=O)cc1 | 28.1% [at 11.4 µM] (inactive) | 
O=C(Cc1ccccc1I)Nc1ccccc1 |  | 6.31 µM (active)
CC(C)(C)c1ccc(OC(=O)Nc2ccc(O)c(C(=O)O)c2)cc1 | 41.8% [at 11.4 µM] (inactive) | 
CN1CC[C@@]2(CCCN(C(=O)c3cccn3C)C2)C1 | 12.9% (inactive) | 
COc1ccccc1C(c1nnnn1C(C)(C)C)N1CCCc2ccccc21 (configuration not stated) |  | 4.47 µM (active)
Cc1noc(C)c1-c1nccc(Nc2ccc(F)cc2)n1 |  | 3.98 µM (active)
CCOC(=O)CC(=O)CSc1nnc2c(n1)[nH]c1ccccc12 |  | 14.1 µM (active)
Oc1c(Cl)cc(C(c2cc(Cl)c(O)c(Cl)c2)C(c2cc(Cl)c(O)c(Cl)c2)c2cc(Cl)c(O)c(Cl)c2)cc1Cl |  | 2.51 µM (active)
CCCCN(CC)S(=O)(=O)c1ccc(C(=O)Nc2nnc(CSC)o2)cc1 | -8.71% (inactive) | 
CC(C)c1cccc2nc3c(c([Si](C)(C)C)c12)Cn1c-3cccc1=O | -80.6% (inactive) | 
C[C@@H]1CC[C@@H]2C(=O)N3[C@@H](CC[C@@H](C)[C@@H]3c3ccc(-c4ccco4)cc3)C(=O)N2[C@H]1c1ccc(-c2ccco2)cc1 | 0.199% [at 11.4 µM] (inactive) | 
CCC(CC)C(=O)Nc1c2cnn(-c3ccccc3)c2nc(=O)n1-c1ccccc1 | -20% (inactive) | 
Cn1cccc1C(=O)N1CCC2(CCCN(Cc3ccccc3)C2)CC1 | -28% (inactive) | 
Cc1ccc(C(C(=O)NC2CCCCC2)N(CC2CCCO2)C(=O)CNC(=O)c2cccs2)cc1 (configuration not stated) |  | 10 µM (active)
O=c1cc(N2CCC(Cc3ccccc3)CC2)[nH]c(=O)n1C1CCCCC1 |  | 3.16 µM (active)
O=c1c2ccccc2ncn1CCCSc1ccccc1 |  | 1.41 µM (active)
COc1ccc(CNc2nc3nc4c(c(=O)n3[nH]2)CCC4)cc1 | -14.3% (inactive) | 
O=c1c2cc(Br)ccc2[nH]c(=S)n1Cc1cccnc1 |  | 1.58 µM (active)
NC(N)=NNC(=O)C(=O)O | 28.3% [at 11.4 µM] (inactive) | 
COc1ccc2[nH]cc(CCNc3ncnc4ccc(-c5ccccc5C#N)cc34)c2c1 |  | 2 µM (active)
CCN(CC)S(=O)(=O)c1ccc(C(=O)NC2=C(C(=O)OC)SCC2)cc1 |  | 8.91 µM (active)
CC(=O)[C@H]1CC[C@@H]2[C@H]3CC=C4C[C@@H](O)CC[C@]4(C)[C@H]3CC[C@]12C | -28.4% [at 25.6 µM] (inactive) | 
Cn1c(=O)c2[nH]c(SCCN3CCOCC3)nc2n(C)c1=S | -14.1% [at 11.4 µM] (inactive) | 
